Reference: PubChem BioAssay (EPA / NIEHS)
Values joined by “and” are separate entries in the source; they are usually repeats but may differ in a detail not shown here. Identical values can stand only once. The source holds several records for some structures; these can differ, active in one and inactive in another. Active and inactive are the calls of the source. How the source made its calls: active means hit-call score of the fitted dose curve at least 0.9, where 1 is the maximum; inactive means score below 0.9.

Columns and labels:
[1] = read-out: Interleukin-8 (IL8), CXCL8 (gene 3576); experiment: BSK_MyoF_IL8: BioMAP Diversity Plus: MyoF Assay for Interleukin-8 (IL8) Biomarker Activity (AID 2284261); details: primary human lung fibroblasts
Summary of the method: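 Human lung fibroblast (MyoF system) cultures dosed for 24 h, then IL-8 measured by ELISA. Response taken relative to DMSO; parallel SRB total-protein staining for cytotoxicity.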

[2] = read-out: Matrix Metallopeptidase 1 (MMP1), MMP1 (gene 4312); experiment: BSK_MyoF_MMP1: BioMAP Diversity Plus: MyoF Assay for Matrix Metallopeptidase 1 (MMP1) Biomarker Activity (AID 2284268); details: primary human lung fibroblasts
Summary of the method: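 Human lung fibroblast primary cells; MMP1 measured by ELISA 24 h after dosing, fitted in the positive direction relative to DMSO. Parallel SRB staining (0.1%, after 10% TCA fixation, 560 nm) assesses overt cytotoxicity.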

[3] = read-out: TIMP metallopeptidase inhibitor 1 (TIMP1), TIMP1 (gene 7076); experiment: BSK_MyoF_TIMP1: BioMAP Diversity Plus: MyoF Assay for TIMP metallopeptidase inhibitor 1 (TIMP1) Biomarker Activity (AID 2284269); details: primary human lung fibroblasts
Summary of the method: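 Fibroblasts from human lung are dosed with chemical, cultured 24 h, and assayed for TIMP-1 by ELISA. Increases over the DMSO baseline are scored, with SRB total-protein staining run in parallel for cytotoxicity.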

CD69, CD69 (gene 969) = experiment: BSK_IMphg_CD69: BioMAP Diversity Plus: IMphg Assay for CD69 Biomarker Activity (AID 2284257); details: primary human endothelial cells with macrophages
Summary of the method: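 Readout is ELISA for CD69 in primary human venular endothelial cell/macrophage co-culture, taken at 24 h post-dosing. SRB staining of parallel cultures gauged overt cytotoxicity; signal increase versus DMSO defined activity.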

[4] = read-out: Eotaxin 3, CCL26 (gene 10344); experiment: BSK_BF4T_Eotaxin3: BioMAP Diversity Plus: BF4T Assay for Eotaxin 3 Biomarker Activity (AID 2284258); details: primary human bronchial epithelial cells with fibroblasts
Summary of the method: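 ELISA measurement of Eotaxin-3 after 24 h chemical exposure in a bronchial epithelial/dermal fibroblast co-culture, with DMSO as baseline. Parallel SRB staining (0.1% SRB after 10% TCA fixation, 560 nm) flagged overt cytotoxicity.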

[5] = read-out: Monocyte Chemoattractant Protein-1 (MCP1), CCL2 (gene 6347); experiment: BSK_BF4T_MCP1: BioMAP Diversity Plus: BF4T Assay for Monocyte Chemoattractant Protein-1 (MCP1) Biomarker Activity (AID 2284259); details: primary human bronchial epithelial cells with fibroblasts
Summary of the method: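 MCP-1 ELISA readout taken 24 h after dosing in the BF4T system (bronchial epithelial cells plus dermal fibroblasts). Parallel SRB total-protein staining flagged cytotoxicity; DMSO served as baseline, positive fitting direction.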

[6] = read-out: Intercellular Adhesion Molecule 1 (ICAM1), ICAM1 (gene 3383); experiment: BSK_BF4T_ICAM1: BioMAP Diversity Plus: BF4T Assay for Intercellular Adhesion Molecule 1 (ICAM1) Biomarker Activity (AID 2284260); details: primary human bronchial epithelial cells with fibroblasts
Summary of the method: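 ICAM-1 levels measured by ELISA after 24 h chemical treatment of bronchial epithelial cell/dermal fibroblast co-cultures, read against DMSO baseline. Overt cytotoxicity checked in parallel cultures by sulforhodamine B staining.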

CD90, THY1 (gene 7070) = experiment: BSK_BF4T_CD90: BioMAP Diversity Plus: BF4T Assay for CD90 Biomarker Activity (AID 2284262); details: primary human bronchial epithelial cells with fibroblasts
Summary of the method: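 CD90 levels by ELISA after 24 h treatment of human bronchial epithelial cell/dermal fibroblast cultures, analysed versus DMSO. Overt cytotoxicity checked in parallel cultures by sulforhodamine B staining.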

[7] = read-out: Matrix Metallopeptidase 1 (MMP1), MMP1 (gene 4312); experiment: BSK_BF4T_MMP1: BioMAP Diversity Plus: BF4T Assay for Matrix Metallopeptidase 1 (MMP1) Biomarker Activity (AID 2284270); details: primary human bronchial epithelial cells with fibroblasts
Summary of the method: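 MMP-1 quantified by ELISA in primary human bronchial epithelial/dermal fibroblast co-cultures, 24 hours post-dosing, with DMSO as baseline; parallel sulforhodamine B staining (560 nm) tracks overt cytotoxicity.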

[8] = read-out: Plasminogen Activator Inhibitor-1 (PAI1), SERPINE1 (gene 5054); experiment: BSK_BF4T_PAI1: BioMAP Diversity Plus: BF4T Assay for Plasminogen Activator Inhibitor-1 (PAI1) Biomarker Activity (AID 2284273); details: primary human bronchial epithelial cells with fibroblasts
Summary of the method: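 PAI-1 levels quantified by ELISA 24 h post-dosing in bronchial epithelial cell plus dermal fibroblast cultures. Signal gain referenced to DMSO baseline. Sulforhodamine B total-protein staining of parallel wells checked cytotoxicity.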

[9] = BSK_BF4T_SRB: Viability Assessment in the BioMAP Diversity Plus: BF4T Assay (AID 2284274); details: primary human bronchial epithelial cells with fibroblasts
Summary of the method: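 Cytotoxicity measured as total protein: cells fixed with 10% TCA, stained with 0.1% SRB, read at 560 nm. Bronchial epithelial/dermal fibroblast co-culture, 24 h after dosing, with positive-direction fitting relative to DMSO.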

[10] = read-out: Matrix Metallopeptidase 9 (MMP9), MMP9 (gene 4318); experiment: BSK_BF4T_MMP9: BioMAP Diversity Plus: BF4T Assay for Matrix Metallopeptidase 9 (MMP9) Biomarker Activity (AID 2284276); details: primary human bronchial epithelial cells with fibroblasts
Summary of the method: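 MMP-9 levels were measured by ELISA after 24 h exposure of bronchial epithelial cell/dermal fibroblast co-cultures, with DMSO as baseline. Parallel cultures were stained with 0.1% SRB after TCA fixation, read at 560 nm, to flag overt cytotoxicity.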

[11] = read-out: Interleukin-8 (IL8), CXCL8 (gene 3576); experiment: BSK_IMphg_IL8: BioMAP Diversity Plus: IMphg Assay for Interleukin-8 (IL8) Biomarker Activity (AID 2284277); details: primary human endothelial cells with macrophages
Summary of the method: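 IL-8 levels were measured by ELISA 24 h after dosing in primary human venular endothelial cell–macrophage cultures, referenced to DMSO; parallel SRB staining monitored overt cytotoxicity.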

[12] = read-out: Intercellular Adhesion Molecule 1 (ICAM1), ICAM1 (gene 3383); experiment: BSK_BE3C_ICAM1: BioMAP Diversity Plus: BE3C Assay for Intercellular Adhesion Molecule 1 (ICAM1) Biomarker Activity (AID 2284278); details: primary human bronchial epithelial cells;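 further: cell-surface ICAM-1 protein level quantified by ELISA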
Summary of the method: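 ELISA read-out of ICAM-1 on human lung bronchial epithelial primary cells, 24 h post-dosing; positive-direction curve fit, DMSO = baseline. SRB total-protein staining of parallel cultures flagged overt cytotoxicity.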

[13] = read-out: Interleukin-8 (IL8), CXCL8 (gene 3576); experiment: BSK_BE3C_IL8: BioMAP Diversity Plus: BE3C Assay for Interleukin-8 (IL8) Biomarker Activity (AID 2284280); details: primary human bronchial epithelial cells
Summary of the method: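 Measured at 24 h after treatment, IL-8 from human primary bronchial epithelial cells is determined by ELISA, and the response is modelled as increasing relative to DMSO negative control.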

[14] = read-out: Epidermal growth factor receptor (EGFR), EGFR (gene 1956); experiment: BSK_BE3C_EGFR: BioMAP Diversity Plus: BE3C Assay for Epidermal growth factor receptor (EGFR) Biomarker Activity (AID 2284281); details: primary human bronchial epithelial cells
Summary of the method: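 Measured 24 h after dosing in primary human bronchial epithelial cultures, EGFR was read by ELISA; gain of signal over DMSO control defined activity.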

[15] = read-out: Matrix Metallopeptidase 9 (MMP9), MMP9 (gene 4318); experiment: BSK_BE3C_MMP9: BioMAP Diversity Plus: BE3C Assay for Matrix Metallopeptidase 9 (MMP9) Biomarker Activity (AID 2284283); details: primary human bronchial epithelial cells
Summary of the method: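 Human primary bronchial epithelial cells exposed 24 h to compound. MMP9 quantified by ELISA. SRB total-protein staining of parallel cultures assesses cytotoxicity. Positive-direction fit relative to DMSO.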

[16] = read-out: Plasminogen activator inhibitor-1 (PAI1), SERPINE1 (gene 5054); experiment: BSK_CASM3C_PAI1: BioMAP Diversity Plus: CASM3C Assay for Plasminogen activator inhibitor-1 (PAI1) Biomarker Activity (AID 2284284); details: primary human coronary artery smooth muscle cells
[17] = read-out: Monocyte Chemoattractant Protein-1 (MCP1), CCL2 (gene 6347); experiment: BSK_hDFCGF_MCP1: BioMAP Diversity Plus: hDFCGF Assay for Monocyte Chemoattractant Protein-1 (MCP1) Biomarker Activity (AID 2284285); details: primary human foreskin fibroblasts
Summary of the method: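 MCP-1 ELISA readout was taken 24 hours after dosing primary human dermal fibroblasts in the hDFCGF system, with DMSO as baseline. Parallel sulforhodamine B staining of total protein tracked overt cytotoxicity.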

[18] = read-out: Vascular cell adhesion molecule 1 (VCAM1), VCAM1 (gene 7412); experiment: BSK_IMphg_VCAM1: BioMAP Diversity Plus: IMphg Assay for Vascular cell adhesion molecule 1 (VCAM1) Biomarker Activity (AID 2284286); details: primary human endothelial cells with macrophages
Summary of the method: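 ELISA read-out of VCAM-1 on venular endothelial cell/macrophage co-cultures at 24 h post-treatment, with DMSO as baseline and positive-direction fitting. Parallel sulforhodamine B total-protein staining (560 nm) served as the overt cytotoxicity measure.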

Measured: AC50

COC1=CC(=O)C[C@@H](C)[C@]12Oc1c(Cl)c(OC)cc(OC)c1C2=O
inactive: [1] | [3]
active: [2] 20 µM

CC(C)(C)c1ccc(O)c(O)c1
inactive: [1] | [2]
active: [3] 31.2 µM

CN(Cc1cnc2nc(N)nc(N)c2n1)c1ccc(C(=O)N[C@@H](CCC(=O)O)C(=O)O)cc1
active: [17] 0.607 µM
inactive: CD69, CD69 (gene 969) | [4] | [5] | [6] | [1] | CD90, THY1 (gene 7070) | [2] | [3] | [7] | [8] | [9] | [10] | [11] | [12] | [13] | [14] | [15] | [16] | [17] | [18]

O=C(NCc1ncc(C(F)(F)F)cc1Cl)c1c(Cl)cccc1Cl
inactive: [1] | [2] | [3]

CCCCCc1ccc(O)cc1
inactive: [1]
active: [2] 36.6 µM | [3] 20 µM

CN(CCO)S(=O)(=O)C(F)(F)C(F)(F)C(F)(F)C(F)(F)C(F)(F)C(F)(F)C(F)(F)C(F)(F)F
inactive: CD69, CD69 (gene 969) | [4] | [5] | [6] | [1] | CD90, THY1 (gene 7070) | [2] | [3] | [7] | [8] | [9] | [10] | [11] | [12] | [13] | [14] | [15] | [16] | [17] | [18]
active: [17] 0.0742 µM

O=S(=O)(O)C(F)(F)C(F)(F)C(F)(F)C(F)(F)C(F)(F)C(F)(F)C(F)(F)C(F)(F)C(F)(F)C(F)(F)F
inactive: CD69, CD69 (gene 969) | [5] | [6] | [1] | CD90, THY1 (gene 7070) | [2] | [3] | [7] | [8] | [9] | [10] | [11] | [12] | [13] | [14] | [16] | [17] | [18]
active: [4] 5.78 µM and 2.59 µM | [11] 12.2 µM | [15] 9.67 µM and 13.3 µM | [17] 10.3 µM

O=C(O)CCC(F)(F)C(F)(F)C(F)(F)C(F)(F)C(F)(F)F
inactive: all assays above

C=CC(=O)OCCC(F)(F)C(F)(F)C(F)(F)C(F)(F)C(F)(F)C(F)(F)C(F)(F)C(F)(F)F
inactive: CD69, CD69 (gene 969) | [4] | [5] | [6] | [1] | CD90, THY1 (gene 7070) | [2] | [3] | [7] | [8] | [9] | [10] | [11] | [12] | [13] | [14] | [15] | [16] | [17] | [18]
active: [17] 7.29 µM

O=C(O)CCC(F)(F)C(F)(F)C(F)(F)C(F)(F)C(F)(F)C(F)(F)F
inactive: CD69, CD69 (gene 969) | [4] | [5] | [6] | [1] | CD90, THY1 (gene 7070) | [2] | [3] | [7] | [8] | [9] | [10] | [12] | [13] | [14] | [15] | [16] | [17] | [18]
active: CD69, CD69 (gene 969) 13.6 µM | [4] 2.88 µM | [11] 14.2 µM and 23 µM and 17.1 µM

O=C1OC2(c3ccccc31)c1cc(I)c(O)c(I)c1Oc1c2cc(I)c(O)c1I
active: [1] 3.37 µM | [2] 0.605 µM | [3] 7.73 µM

OCC(F)(F)C(F)(F)C(F)(F)C(F)(F)C(F)(F)C(F)(F)C(F)(F)C(F)(F)C(F)(F)C(F)(F)C(F)(F)F
inactive: CD69, CD69 (gene 969) | [4] | [5] | [6] | [1] | CD90, THY1 (gene 7070) | [2] | [3] | [7] | [8] | [9] | [10] | [11] | [12] | [13] | [14] | [16] | [17] | [18]
active: [11] 0.216 µM | [13] 224 nM | [15] 229 nM and 222 nM

Cc1ccc(N=Nc2c(O)ccc3ccccc23)c(C)c1
inactive: [1] | [2] | [3]
